An excerpt weighted towards active compounds, which were near 6.2% of everything screened.
KB-V1 cytotox = kills drug-selected multidrug resistant KB-V1 cells; KB-V1 MDR cells viability, CellTiter-Glo, 72 h; 400,000 compounds, 3.4% hits; AID 1347076; Potency, µM (highest dose often 46.1 µM), hits mostly cytotoxic; note: % is set by controls: 0 for no effect and ±100 for the full control effect; nearly all actives have a fitted effect of over 60% in size
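Potencies derive from concentration-effect curves fitted to normalized luminescence (CellTiter-Glo) of KB-V1 cells treated for 72 h at 37 degrees C in phenol-red-free DMEM containing 10% FBS.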
ATXN2 expr inh = ATXN2 expression inhibition; HEK-293 ATXN2-luciferase reporter, luminescence, 24 h; 360,000 compounds, 0.72% hits; Potency, µM (titrated, usually from 57 µM), inactives show at the highest dose activity change, negative = inhibition, most hits filed as inhibitors; note: % is set by controls: 0 for no effect and ±100 for the full control effect; nearly all actives have a fitted effect of over 55% in size
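ATXN2-luciferase reporter cells (luciferase flanked by upstream and downstream ATXN2 gene portions) were treated 24 h at 37 °C with compounds at up to 57 uM. SteadyGlo luminescence gave expression; GF-AFC fluorescence gave viability.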
HT1080 IDH1KD tx = kills HT-1080 cells with IDH1 knockdown. 360,000 compounds, 2% hits. AID 686971. Potency, µM (highest dose often 46.1 µM), without a hit: top-dose activity, negative = toxicity, most hits filed as cytotoxic. HT-1080 IDH1 knockdown viability, ATP luminescence, 48 h;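 note: 0% = DMSO wells and -100% = cell-free medium wells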
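After a 2 h attachment period, IDH1KD HT-1080 cells took pin-transferred compound for 48 h at 37 °C; ATP-based luminescence after 10 min room-temperature reagent incubation reported viability.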
HT1080NT lethal = kills 2HG-producing HT-1080-NT fibrosarcoma cells; Potency, µM (series often up to 46.1 µM), for the others: top-dose activity, negative = less viability, most hits filed as cytotoxic; 360,000 compounds, 1.6% hits; HT-1080-NT fibrosarcoma viability, CellTiter-Glo ATP luminescence, 48 h;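 note: NT is the 2HG producing partner of a matched IDH1 knockdown line; 0% = DMSO-treated cells and -100% = media-only wells without cells; nearly all actives have a fitted effect of over 55% in size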
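Toxicity toward the 2HG-producing NT line was scored as %Activity, normalised to DMSO and no-cell wells, from CellTiter-Glo luminescence after 48 hours' treatment.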
KB-3-1 tox = kills parental KB-3-1 adenocarcinoma cells; KB-3-1 viability, CellTiter-Glo ATP luminescence, 72 h; Potency, µM (series often up to 46.1 µM), hits mostly cytotoxic; 400,000 compounds, 1.4% hits; AID 1347075; note: % is set by controls: 0 for no effect and ±100 for the full control effect; nearly all actives have a fitted effect of over 60% in size
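Cells are dispensed, compounds pinned in, plates held at 37 °C for 72 h, then CellTiter-Glo is added and luminescence read after 10 minutes. Cell line: parental KB-3-1 in phenol-red-free DMEM, 10% FBS.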
S2 tox = reduces viability in counter-screen for ATXN expression inhibitors. 400,000 compounds, 0.49% hits. S2 cells (HEK-293 line with an ATXN2-luciferase reporter) viability, CellTiter-Fluor protease fluorescence, 24 h. Potency, µM (titrated, usually from 56.7 µM), most hits filed as cytotoxic; note: nearly all actives have a fitted effect of over 40% in size
* = called active by the depositor; i = inactive; ? = inconclusive; nt = not tested or not shown. Calls come from the whole dose curve; as a rule, active = well fitted curve in the direction sought with a large enough effect; inconclusive = small, poorly fitted or top-dose-only effect, or another doubt; inactive = no such curve, though single readings can be large; an effect the other way counts as inactive or inconclusive. Potency is the fitted concentration of half-maximal effect.

SMILES | KB-V1 cytotox | ATXN2 expr inh | HT1080 IDH1KD tx | HT1080NT lethal | KB-3-1 tox | S2 tox
Cc1cc2ccc3ccccc3c2cc1CN(C)C | i | 28.5% | 18.4µM* | 32.6µM* | i | i
COc1cccc(C(=O)Nc2ccccc2OCc2cc(=O)n3cc(C)ccc3n2)c1 | i | nt | nt | nt | i | nt
COc1ccc(S(=O)(=O)N2CCCN(CC(=O)Nc3ccccc3F)CC2)cc1 | 9.2µM* | -9.3% | -4.9% | 15.3% | i | i
COc1cccc(C(=O)/C(C#N)=N/Nc2cccc(-c3ccnc(C)n3)c2)c1 | ? | nt | -28.2% | 25.9µM* | ? | ?
COCC(=O)Nc1cc(C)cn(Cc2ccc(F)cc2)c1=O | i | -1.5% | -0.2% | -8.4% | i | i
CCSC1=N/C(=C\c2ccccc2)C(=O)N1c1ccc(OC)cc1 | i | -1.6% | 10.7% | 25.5% | i | i
O=C(CCl)Nc1cn(-c2ccccc2)nc1-c1ccccc1 | 20.6µM* | nt | -29.1% | ? | ? | 8.91µM*
O=C(c1ccc2c(=O)n3c(nc2c1)CCCCC3)N1CCN(C(c2ccccc2)c2ccccc2)CC1 | ? | -31.7% | 10µM* | 17.8µM* | ? | ?
COc1ccc(N2CCN(C(=O)c3cc4c(=O)oc5ccc(C)cc5c4s3)CC2)cc1 | i | 2.9% | nt | nt | i | i
CNc1nc(NCC2CCCCC2)c2sccc2n1 | i | ? | 23.1µM* | 23.1µM* | i | nt
CCCCCn1c(=O)[nH]c2cc(C(=O)NCCCN(C)Cc3ccccc3)ccc2c1=O | 20.6µM* | nt | 6.2% | 0.0% | ? | ?
C/C(=N/NC(=O)C1CCN(S(=O)(=O)c2ccc(C)cc2)CC1)c1cccc([N+](=O)[O-])c1 | 23.1µM* | 6.7% | -3.1% | 9.9% | i | i
CC(=O)Nc1ccc(S(=O)(=O)N2CCN(CC(O)COc3ccc4ccccc4c3)CC2)cc1 (stereo unspecified) | ? | ? | ? | 0.708µM* | i | ?
CC(C)(CO)NC(=O)c1cnn(-c2ncc3c(n2)-c2ccccc2CC3)c1C1CC1 | nt | nt | nt | nt | nt | i
C[C@@H](N)C(=O)N[C@H]1CCC2C3CC=C4C[C@@H](O)CC[C@]4(C)C3CC[C@@]21C (stereo partly specified) | i | 0.7% | -5.8% | -4.9% | i | i
CCN(CC(=O)Nc1ccccc1SC)Cc1nc2ccccc2c(=O)[nH]1 | i | -18.7% | -7.5% | -0.4% | i | i
CNC[C@H](CC1CCCCC1)NC[C@H](Cc1ccccc1)NCCC12CC3CC(CC(C3)C1)C2 | 18.4µM* | -25.7% | ? | 20.6µM* | ? | 15.8µM*
COc1ccc(OC)c(S(=O)(=O)N2CCCC(C(=O)NCc3ccco3)C2)c1 (stereo unspecified) | i | 12.1% | 12.6% | 2.7% | i | i
COCCN1Cc2cccc(C(=O)Nc3cccc(-c4nc5ccccc5[nH]4)c3)c2C1=O | 10.3µM* | ? | 16.4µM* | -51.7% | ? | ?
Cn1nc(-c2ccc(F)cc2)nc2c(=O)n(C)c(=O)nc1-2 | 5.17µM* | nt | nt | nt | 2.91µM* | nt
OC(c1ccc(-c2ccccc2)cc1)c1ncc(-c2ccccc2Cl)[nH]1 (stereo unspecified) | i | 2.6% | ? | ? | i | i
Cn1c(-c2cccc([N+](=O)[O-])c2)[n+](C)c2ccccc21 | i | ? | -25.3% | -0.9% | i | i
CNC(=O)C[C@H]1C(=O)N(C2CCCCC2)C[C@@H]1CSC | ? | 5.5% | 12.9% | 1.9% | i | ?
COc1cccc(C(=O)Nc2cc3c(cc2Cl)OCCCO3)c1 | 23.1µM* | 60.4% | 11.5% | 2.5% | i | i
O=C(Nc1nnc(-c2ccc3c(c2)CCCC3)o1)c1c(F)cccc1F | ? | -2.4% | -23.9% | -14.5% | i | i
SMILES | KB-V1 cytotox | ATXN2 expr inh | HT1080 IDH1KD tx | HT1080NT lethal | KB-3-1 tox | S2 tox
Cc1ccc2c(c1)nnn2C1CCN(S(=O)(=O)c2ccc3ccccc3c2)CC1 | 20.6µM* | -11.3% | ? | ? | i | i
CCN(CC)S(=O)(=O)c1cccc(-c2nnc(SCCCC(=O)c3ccc(F)cc3)o2)c1 | 15.8µM* | nt | -16.0% | -10.3% | i | nt
COC(=O)C1CCCCN1Cc1ccc2c(c1)CN(Cc1cn[nH]c1-c1ccc(F)cc1)CCO2 (stereo unspecified) | nt | nt | nt | nt | nt | i
O=C(Cc1ccc2c(c1)OCO2)NN=Cc1ccc([N+](=O)[O-])o1 | 23.1µM* | ? | -20.8% | -11.9% | i | ?
C#CCOCCOCCOCCNc1nc(N2CCN(C(=O)CCCCCCCCCCNC(=O)[C@@H](CCSC)n3cc(CCO)nn3)CC2)nc(N2CCN(C(=O)CCCCCCCCCCNC(=O)[C@H](CCCN=C(N)N)n3cc(C[C@@H](C)CC)nn3)CC2)n1 | ? | ? | ? | ? | i | 15.8µM*
Cc1ccc(CN2CCCn3nc(C(=O)NC(C)C)cc3C2=O)cc1 | i | 4.9% | nt | nt | i | i
O=C(NN=Cc1c(O)ccc2ccccc12)c1ccncc1 | 0.461µM* | ? | ? | ? | i | i
COc1ccccc1CNCc1ccc(OC)c2ccccc12 | ? | -23.8% | -57.8% | 14.6µM* | i | i
CC(C)CN1C(=O)c2ccc(NC(=O)c3ccco3)cc2C1=O | i | nt | -5.1% | -0.7% | i | i
CC(O)(c1ccc(F)c(F)c1)c1nc(-c2ccc(F)c(Cl)c2)cs1 (stereo unspecified) | i | -25.5% | ? | 32.6µM* | i | i
COc1ccc(NC(=O)C2=C(C)Nc3nc(CCCO)nn3C2c2ccc(O)cc2)cc1 (stereo unspecified) | ? | -5.6% | nt | nt | i | i
Cc1nn(C(=O)c2cccc(F)c2)c(C)c1S(=O)(=O)N1CCCCCC1 | i | 4.2% | nt | nt | i | i
